“And” between values parts separate entries of the source, which are not always exact repeats. Equal values may be shown once.

The values below come from the supplement of paper PMC8253809.

The first assay has as its system DIPGX7 (H3.3 K27M diffuse intrinsic pontine glioma line). Put plainly: growth inhibition (% activity, log2 RLU normalised to DMSO / staurosporine); higher = more growth inhibition. As to conditions: 33 µM. In short, it runs like this:
(§1)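 Approved drugs were tested in triplicate at a single final concentration of about 33 μM for 7 days at 37 °C, 5% CO2, on pHGG cell lines and H9-derived neural stem cells. Readout was CellTiter-Glo luminescence, log2-transformed and scaled per plate to % activity between solvent and positive control wells. The median over replicates gives the growth-inhibition value.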
As to `Cc1ccc(NC(=O)c2ccc(CN3CCN(C)CC3)cc2)cc1Nc1nc(-c2cccnc2)cs1`, the growth inhibition amounted to 8.77%.

Consider `CO[C@H]1C(=O)[C@]2(C)[C@@H](OC)C[C@H]3OC[C@@]3(OC(C)=O)[C@H]2[C@H](OC(=O)c2ccccc2)[C@]2(O)C[C@H](OC(=O)[C@H](O)[C@@H](NC(=O)OC(C)(C)C)c3ccccc3)C(C)=C1C2(C)C`, for which the growth inhibition came out at 8.93%.

For the compound `C#C[C@]1(O)CC[C@H]2[C@@H]3CCc4cc(O)ccc4[C@H]3CC[C@@]21C`, the growth inhibition was found to be 0.741%.

In the case of `CN(C)c1ccc(C(=C2C=CC(=[N+](C)C)C=C2)c2ccc(N(C)C)cc2)cc1`, the growth inhibition is 42.3%.

As to `CN1CCN(c2c(F)cc3c(=O)c(C(=O)O)cn(CCF)c3c2F)CC1`, the growth inhibition came out at 2.04%.

For `CC(C)(C#N)c1cc(Cn2cncn2)cc(C(C)(C)C#N)c1`, the growth inhibition is 0.764%.

Regarding `CNC(=O)c1ccccc1Sc1ccc2c(/C=C/c3ccccn3)n[nH]c2c1`, the growth inhibition stood at 11.4%.

For `Cc1ccccc1C(=O)Nc1ccc(C(=O)N2CCCC(O)c3cc(Cl)ccc32)c(C)c1` (stereo not drawn), the growth inhibition came out at 1.66%.

In the case of `O=C(O)c1cc(=O)c2ccccc2o1`, the growth inhibition was 0.253%.

Turning to `CC[C@H](C)C(=O)O[C@H]1C[C@H](O)C=C2C=C[C@H](C)[C@H](CC[C@@H](O)C[C@@H](O)CC(=O)O)[C@H]21`, the growth inhibition is 5.32%.

Take `Cc1ccccc1C(OCCN(C)C)c1ccccc1` (stereo not drawn): the growth inhibition is -0.00592%.

Take `CC(C)(Oc1ccc(Cl)cc1)C(=O)O`: the growth inhibition is -0.722%.

Regarding `C#C[C@]1(OC(C)=O)CC[C@H]2[C@@H]3CCC4=C[C@@H](OC(C)=O)CC[C@@H]4[C@H]3CC[C@@]21C`, the growth inhibition is -1.67%.

Regarding `CN1[C@@H]2CC[C@H]1CC(OC(=O)c1c[nH]c3ccccc13)C2` (stereo partly drawn), the growth inhibition was found to be 6.41%.

For the compound `Cc1ccccc1N1C(=O)c2cc(S(N)(=O)=O)c(Cl)cc2NC1C` (stereo not drawn), the growth inhibition is -3.01%.

`Cc1cc(NS(=O)(=O)c2ccc(N)cc2)no1`: the growth inhibition was -1.62%.

As to `COC(=O)C1=C(C)NC(C)=C(C(=O)OC2CCCN(Cc3ccccc3)C2)C1c1cccc([N+](=O)[O-])c1` (stereo not drawn), the growth inhibition stood at 2.15%.

Consider `CC(C)/N=c1\cc2n(-c3ccc(Cl)cc3)c3ccccc3nc-2cc1Nc1ccc(Cl)cc1`, for which the growth inhibition was found to be 11.1%.

On to `O=C(OCC(O)CO)c1ccccc1Nc1ccnc2cc(Cl)ccc12` (stereo not drawn), for which the growth inhibition is -1.23%.

For `O=C(O)CSCC(=O)NC1CCSC1=O` (stereo not drawn), the growth inhibition is -0.264%.

`C=C1CC[C@H](O)C/C1=C/C=C1\CCC[C@]2(C)[C@@H]([C@H](C)/C=C/[C@H](C)C(C)C)CC[C@@H]12`: the growth inhibition was found to be 5.34%.

Consider `COC(=O)Nc1nc2cc([S+]([O-])c3ccccc3)ccc2[nH]1` (stereo not drawn), for which the growth inhibition was determined as 4.77%.

`CN(C)[C@@H](CCOc1cccc2ccccc12)c1ccccc1`: the growth inhibition came out at 6%.

For `O=c1c(-c2ccc(O)cc2)coc2cc(O)cc(O)c12`, the growth inhibition was 2.16%.

On to `O=C1CCc2cc(OCCCCc3nnnn3C3CCCCC3)ccc2N1`, for which the growth inhibition is 4.29%.

For `C[C@@](Cc1ccc(O)c(O)c1)(NN)C(=O)O`, the growth inhibition was -0.935%.

For `CCc1ccc(CCOc2ccc(CC3SC(=O)NC3=O)cc2)nc1` (stereo not drawn), the growth inhibition is -1.47% and 2.56%.

Consider `CC(C[N+](C)(C)C)OC(N)=O` (stereo not drawn), for which the growth inhibition is -1.77%.

For the compound `CN(C)CCOc1ccc(/C(=C(/CCCl)c2ccccc2)c2ccccc2)cc1`, the growth inhibition was 6.73%.

Consider `CCNC(=O)CCC/C=C\C[C@@H]1[C@@H](/C=C/[C@@H](O)CCc2ccccc2)[C@H](O)C[C@@H]1O`, for which the growth inhibition stood at 1.77%.

On to `CO[C@H]1O[C@@H]2O[C@@]3(C)CC[C@H]4[C@H](C)CC[C@@H]([C@H]1C)[C@@]24OO3`, for which the growth inhibition came out at 1.37%.

With `N=C(N)NS(=O)(=O)c1ccc(N)cc1`, the growth inhibition was 1.86%.

For `CNC[C@H](O)c1cccc(O)c1`, the growth inhibition was 2.1%.

Take `CC(C)(C)NCC(O)c1ccc(O)c(CO)c1` (stereo not drawn): the growth inhibition was -0.0436%.

For `C=C1[C@H](CO)[C@@H](O)C[C@@H]1n1cnc2c(=O)[nH]c(N)nc21`, the growth inhibition is -0.963%.

For the compound `CC(C)(C(=O)O)c1ccc(C(O)CCCN2CCC(C(O)(c3ccccc3)c3ccccc3)CC2)cc1` (stereo not drawn), the growth inhibition is 0.287%.

Consider `NCCS`, for which the growth inhibition is -0.687%.

For the compound `CCCc1nn(C)c2c(=O)[nH]c(-c3cc(S(=O)(=O)N4CCN(C)CC4)ccc3OCC)nc12`, the growth inhibition was found to be 0.899%.

In the case of `COC1C(O)CC(=O)OC(C)CC=CC=CC(OC2CCC(N(C)C)C(C)O2)C(C)CC(CC=O)C1OC1OC(C)C(OC2CC(C)(O)C(O)C(C)O2)C(N(C)C)C1O` (stereo not drawn), the growth inhibition is -0.322%.

Another assay has as its system DIPGX9 (diffuse intrinsic pontine glioma line). The assay is described as above. As to conditions: 33 µM. An outline of the steps:
as §1
For the compound `Cc1ccc(NC(=O)c2ccc(CN3CCN(C)CC3)cc2)cc1Nc1nc(-c2cccnc2)cs1`, the growth inhibition was determined as 6.79%.

Consider `CO[C@H]1C(=O)[C@]2(C)[C@@H](OC)C[C@H]3OC[C@@]3(OC(C)=O)[C@H]2[C@H](OC(=O)c2ccccc2)[C@]2(O)C[C@H](OC(=O)[C@H](O)[C@@H](NC(=O)OC(C)(C)C)c3ccccc3)C(C)=C1C2(C)C`, for which the growth inhibition stood at 18.4%.

With `C#C[C@]1(O)CC[C@H]2[C@@H]3CCc4cc(O)ccc4[C@H]3CC[C@@]21C`, the growth inhibition turned out to be 0.29%.

With `CN(C)c1ccc(C(=C2C=CC(=[N+](C)C)C=C2)c2ccc(N(C)C)cc2)cc1`, the growth inhibition was found to be 41.4%.

As to `CN1CCN(c2c(F)cc3c(=O)c(C(=O)O)cn(CCF)c3c2F)CC1`, the growth inhibition was found to be 2.14%.

As to `CC(C)(C#N)c1cc(Cn2cncn2)cc(C(C)(C)C#N)c1`, the growth inhibition was -0.00856%.

Regarding `CNC(=O)c1ccccc1Sc1ccc2c(/C=C/c3ccccn3)n[nH]c2c1`, the growth inhibition was determined as 17.5%.

On to `Cc1ccccc1C(=O)Nc1ccc(C(=O)N2CCCC(O)c3cc(Cl)ccc32)c(C)c1` (stereo not drawn), for which the growth inhibition was 1.96%.

In the case of `O=C(O)c1cc(=O)c2ccccc2o1`, the growth inhibition was 1.55%.

Regarding `CC[C@H](C)C(=O)O[C@H]1C[C@H](O)C=C2C=C[C@H](C)[C@H](CC[C@@H](O)C[C@@H](O)CC(=O)O)[C@H]21`, the growth inhibition is 1.14%.

For the compound `Cc1ccccc1C(OCCN(C)C)c1ccccc1` (stereo not drawn), the growth inhibition stood at 1.44%.

Turning to `CC(C)(Oc1ccc(Cl)cc1)C(=O)O`, the growth inhibition was -1.38%.

In the case of `C#C[C@]1(OC(C)=O)CC[C@H]2[C@@H]3CCC4=C[C@@H](OC(C)=O)CC[C@@H]4[C@H]3CC[C@@]21C`, the growth inhibition came out at 1.3%.

As for `CN1[C@@H]2CC[C@H]1CC(OC(=O)c1c[nH]c3ccccc13)C2` (stereo partly drawn), the growth inhibition is 23.4%.

With `Cc1ccccc1N1C(=O)c2cc(S(N)(=O)=O)c(Cl)cc2NC1C` (stereo not drawn), the growth inhibition was -0.0701%.

On to `Cc1cc(NS(=O)(=O)c2ccc(N)cc2)no1`, for which the growth inhibition was -1.67%.

As to `COC(=O)C1=C(C)NC(C)=C(C(=O)OC2CCCN(Cc3ccccc3)C2)C1c1cccc([N+](=O)[O-])c1` (stereo not drawn), the growth inhibition is 3.22%.

With `CC(C)/N=c1\cc2n(-c3ccc(Cl)cc3)c3ccccc3nc-2cc1Nc1ccc(Cl)cc1`, the growth inhibition came out at 5.47%.

For the compound `O=C(OCC(O)CO)c1ccccc1Nc1ccnc2cc(Cl)ccc12` (stereo not drawn), the growth inhibition is 1.63%.

Turning to `O=C(O)CSCC(=O)NC1CCSC1=O` (stereo not drawn), the growth inhibition was -0.495%.

As for `C=C1CC[C@H](O)C/C1=C/C=C1\CCC[C@]2(C)[C@@H]([C@H](C)/C=C/[C@H](C)C(C)C)CC[C@@H]12`, the growth inhibition was 3.65%.

Consider `COC(=O)Nc1nc2cc([S+]([O-])c3ccccc3)ccc2[nH]1` (stereo not drawn), for which the growth inhibition was 5.87%.

Turning to `CN(C)[C@@H](CCOc1cccc2ccccc12)c1ccccc1`, the growth inhibition came to 3.36%.

As for `O=c1c(-c2ccc(O)cc2)coc2cc(O)cc(O)c12`, the growth inhibition was found to be 4.34%.

`O=C1CCc2cc(OCCCCc3nnnn3C3CCCCC3)ccc2N1`: the growth inhibition came out at 2.35%.

For `C[C@@](Cc1ccc(O)c(O)c1)(NN)C(=O)O`, the growth inhibition was found to be 2.31%.

In the case of `CCc1ccc(CCOc2ccc(CC3SC(=O)NC3=O)cc2)nc1` (stereo not drawn), the growth inhibition is -0.422% and 2.5%.

In the case of `CC(C[N+](C)(C)C)OC(N)=O` (stereo not drawn), the growth inhibition turned out to be 0.0426%.

Turning to `CN(C)CCOc1ccc(/C(=C(/CCCl)c2ccccc2)c2ccccc2)cc1`, the growth inhibition was determined as 0.45%.

For `CCNC(=O)CCC/C=C\C[C@@H]1[C@@H](/C=C/[C@@H](O)CCc2ccccc2)[C@H](O)C[C@@H]1O`, the growth inhibition is 0.624%.

`CO[C@H]1O[C@@H]2O[C@@]3(C)CC[C@H]4[C@H](C)CC[C@@H]([C@H]1C)[C@@]24OO3`: the growth inhibition came out at 2.08%.

Turning to `N=C(N)NS(=O)(=O)c1ccc(N)cc1`, the growth inhibition was determined as 2.35%.

Turning to `CNC[C@H](O)c1cccc(O)c1`, the growth inhibition worked out at 0.894%.

With `CC(C)(C)NCC(O)c1ccc(O)c(CO)c1` (stereo not drawn), the growth inhibition was -1.85%.

With `C=C1[C@H](CO)[C@@H](O)C[C@@H]1n1cnc2c(=O)[nH]c(N)nc21`, the growth inhibition was 1.66%.

As for `CC(C)(C(=O)O)c1ccc(C(O)CCCN2CCC(C(O)(c3ccccc3)c3ccccc3)CC2)cc1` (stereo not drawn), the growth inhibition worked out at 0.223%.

For the compound `NCCS`, the growth inhibition was -1.29%.

As for `CCCc1nn(C)c2c(=O)[nH]c(-c3cc(S(=O)(=O)N4CCN(C)CC4)ccc3OCC)nc12`, the growth inhibition is -0.0138%.

For the compound `COC1C(O)CC(=O)OC(C)CC=CC=CC(OC2CCC(N(C)C)C(C)O2)C(C)CC(CC=O)C1OC1OC(C)C(OC2CC(C)(O)C(O)C(C)O2)C(N(C)C)C1O` (stereo not drawn), the growth inhibition was 0.622%.
